{
  "source": "PubChem BioAssay (NCI)",
  "test_in_all_cases": "NCI-60 one-dose screen, 48 h (100 = growth as untreated, 0 = no growth, -100 = all killed)",
  "conditions_in_all_cases": "10 µM unless noted",
  "key": {"[1]": {"test_system": "T-47D breast"}, "[2]": {"test_system": "BT-549 breast"}, "[3]": {"test_system": "MDA-MB-435 melanoma"}, "[4]": {"test_system": "SW-620 colon"}, "[5]": {"test_system": "MCF7 breast"}, "[6]": {"test_system": "HCT-116 colon"}, "[7]": {"test_system": "HCC-2998 colon"}, "[8]": {"test_system": "KM12 colon"}, "[9]": {"test_system": "MDA-MB-468 breast"}},
  "note": "Where “and” joins values, the source holds several entries; their conditions need not be identical. Identical values can stand only once. The panel holds about 83,000 compounds, 20% with a hit somewhere; the sample as a whole holds those more often.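 Percent growth is the endpoint: 0 to 100 indicates growth inhibition (40 means 60% inhibition), 0 means no net growth, and negative values indicate cell death.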 A number with no mark means an inactive call. Calls of active or inactive are those of the source. How the source made its calls: active means growth percent below 10; inactive means the rest.",
  "data": [
    {"smiles": "Cc1ccc(C(=O)NN2C(=O)/C(=C/C=C/c3ccc([N+](=O)[O-])o3)SC2=S)cc1", "values": [
      {"measurement": "growth", "setting": "[1]", "result": "-61.1% (active)"},
      {"measurement": "growth", "setting": "[2]", "result": "-90% (active)"},
      {"measurement": "growth", "setting": "[3]", "result": "-66.3% (active)"},
      {"measurement": "growth", "setting": "[4]", "result": "-69.1% (active)"},
      {"measurement": "growth", "setting": "[5]", "result": "-49.2% (active)"},
      {"measurement": "growth", "setting": "[6]", "result": "-77.7% (active)"},
      {"measurement": "growth", "setting": "[7]", "result": "-90% (active)"},
      {"measurement": "growth", "setting": "[8]", "result": "-83.2% (active)"},
      {"measurement": "growth", "setting": "[9]", "result": "-85.7% (active)"}
    ]},
    {"smiles": "O=C1CC(Sc2n[nH]c(-c3ccncc3)n2)C(=O)N1c1ccc(Br)cc1", "note": "(stereo not drawn)", "values": [
      {"measurement": "growth", "setting": "[1]", "result": 94.5, "unit": "%"},
      {"measurement": "growth", "setting": "[2]", "result": 122, "unit": "%"},
      {"measurement": "growth", "setting": "[3]", "result": 104, "unit": "%"},
      {"measurement": "growth", "setting": "[4]", "result": 101, "unit": "%"},
      {"measurement": "growth", "setting": "[5]", "result": 99.8, "unit": "%"},
      {"measurement": "growth", "setting": "[6]", "result": 105, "unit": "%"},
      {"measurement": "growth", "setting": "[7]", "result": 110, "unit": "%"},
      {"measurement": "growth", "setting": "[8]", "result": 109, "unit": "%"},
      {"measurement": "growth", "setting": "[9]", "result": 99.3, "unit": "%"}
    ]},
    {"smiles": "CCCCCCCS(=O)(=O)N1CCCC(C(=O)Nc2nc3ccc(NC(=O)c4ccc(F)c(OC)c4F)cc3s2)C1", "note": "(stereo not drawn)", "values": [
      {"measurement": "growth", "setting": "[1]", "result": 41.9, "unit": "%"},
      {"measurement": "growth", "setting": "[2]", "result": 55.8, "unit": "%"},
      {"measurement": "growth", "setting": "[3]", "result": 72.2, "unit": "%"},
      {"measurement": "growth", "setting": "[4]", "result": 64.6, "unit": "%"},
      {"measurement": "growth", "setting": "[5]", "result": 27.6, "unit": "%"},
      {"measurement": "growth", "setting": "[6]", "result": 25.1, "unit": "%"},
      {"measurement": "growth", "setting": "[7]", "result": 58.2, "unit": "%"},
      {"measurement": "growth", "setting": "[8]", "result": 63.8, "unit": "%"},
      {"measurement": "growth", "setting": "[9]", "result": "-4.4% (active)"}
    ]},
    {"smiles": "CCN1C(=O)/C(=N\\N=C(/C)c2ccc3c(c2)Nc2ccccc2S3)c2cc(Cl)ccc21", "values": [
      {"measurement": "growth", "setting": "[1]", "result": 34.3, "unit": "%"},
      {"measurement": "growth", "setting": "[2]", "result": 48.8, "unit": "%"},
      {"measurement": "growth", "setting": "[3]", "result": 29.6, "unit": "%"},
      {"measurement": "growth", "setting": "[4]", "result": 85.9, "unit": "%"},
      {"measurement": "growth", "setting": "[5]", "result": 17.6, "unit": "%"},
      {"measurement": "growth", "setting": "[6]", "result": 48.8, "unit": "%"},
      {"measurement": "growth", "setting": "[7]", "result": 102, "unit": "%"},
      {"measurement": "growth", "setting": "[8]", "result": 47.3, "unit": "%"},
      {"measurement": "growth", "setting": "[9]", "result": "9.33% (active)"}
    ]},
    {"smiles": "O=C(c1ccccc1)c1ccc2nc(-c3cccc(Cl)c3)[nH]c2c1", "values": [
      {"measurement": "growth", "setting": "[1]", "result": 98.6, "unit": "%"},
      {"measurement": "growth", "setting": "[2]", "result": 105, "unit": "%"},
      {"measurement": "growth", "setting": "[3]", "result": 106, "unit": "%"},
      {"measurement": "growth", "setting": "[4]", "result": 108, "unit": "%"},
      {"measurement": "growth", "setting": "[5]", "result": 105, "unit": "%"},
      {"measurement": "growth", "setting": "[6]", "result": 103, "unit": "%"},
      {"measurement": "growth", "setting": "[7]", "result": 110, "unit": "%"},
      {"measurement": "growth", "setting": "[8]", "result": 108, "unit": "%"},
      {"measurement": "growth", "setting": "[9]", "result": 105, "unit": "%"}
    ]},
    {"smiles": "CC1[C@H]2[C@H](C[C@H]3[C@@H]4CC=C5c6sc(Nc7ccccc7F)nc6CC[C@]5(C)[C@H]4CC[C@@]32C)O[C@]12CC[C@@H](C)CO2", "note": "(stereo partly drawn)", "values": [
      {"measurement": "growth", "setting": "[1]", "result": "-60.2% (active)"},
      {"measurement": "growth", "setting": "[2]", "result": 55.2, "unit": "%"},
      {"measurement": "growth", "setting": "[3]", "result": "-83.5% (active)"},
      {"measurement": "growth", "setting": "[4]", "result": "-75.4% (active)"},
      {"measurement": "growth", "setting": "[5]", "result": "-66.8% (active)"},
      {"measurement": "growth", "setting": "[6]", "result": "-94.3% (active)"},
      {"measurement": "growth", "setting": "[7]", "result": "-82.1% (active)"},
      {"measurement": "growth", "setting": "[8]", "result": "-90.7% (active)"},
      {"measurement": "growth", "setting": "[9]", "result": "-63.1% (active)"}
    ]},
    {"smiles": "CC1(c2cc3cc(Cl)ccc3oc2=O)NC(=O)c2c(/C=C/C(=O)OC3CC4CCC3(C)C4(C)C)cccc2N1", "note": "(stereo not drawn)", "values": [
      {"measurement": "growth", "setting": "[1]", "result": 24.4, "unit": "%"},
      {"measurement": "growth", "setting": "[2]", "result": 59.3, "unit": "%"},
      {"measurement": "growth", "setting": "[3]", "result": 81, "unit": "%"},
      {"measurement": "growth", "setting": "[4]", "result": 73, "unit": "%"},
      {"measurement": "growth", "setting": "[5]", "result": 37.4, "unit": "%"},
      {"measurement": "growth", "setting": "[6]", "result": 40.4, "unit": "%"},
      {"measurement": "growth", "setting": "[7]", "result": 82.6, "unit": "%"},
      {"measurement": "growth", "setting": "[8]", "result": 64.8, "unit": "%"},
      {"measurement": "growth", "setting": "[9]", "result": "-6.79% (active)"}
    ]},
    {"smiles": "O=C1CCCc2cc(OCC(=O)N3CCCCC3)ccc2N1", "values": [
      {"measurement": "growth", "setting": "[1]", "result": 108, "unit": "%"},
      {"measurement": "growth", "setting": "[2]", "result": 126, "unit": "%"},
      {"measurement": "growth", "setting": "[3]", "result": 108, "unit": "%"},
      {"measurement": "growth", "setting": "[4]", "result": 106, "unit": "%"},
      {"measurement": "growth", "setting": "[5]", "result": 94, "unit": "%"},
      {"measurement": "growth", "setting": "[6]", "result": 114, "unit": "%"},
      {"measurement": "growth", "setting": "[7]", "result": 122, "unit": "%"},
      {"measurement": "growth", "setting": "[8]", "result": 108, "unit": "%"},
      {"measurement": "growth", "setting": "[9]", "result": 107, "unit": "%"}
    ]},
    {"smiles": "Clc1ccc(-c2ccc(OCCCN3CCN(c4ccncc4)CC3)cc2)cc1", "values": [
      {"measurement": "growth", "setting": "[1]", "result": 15.6, "unit": "%"},
      {"measurement": "growth", "setting": "[2]", "result": 75.4, "unit": "%"},
      {"measurement": "growth", "setting": "[3]", "result": 33.5, "unit": "%"},
      {"measurement": "growth", "setting": "[4]", "result": "-8.83% (active)"},
      {"measurement": "growth", "setting": "[5]", "result": "-1.15% (active)"},
      {"measurement": "growth", "setting": "[6]", "result": "-28.8% (active)"},
      {"measurement": "growth", "setting": "[7]", "result": 21.2, "unit": "%"},
      {"measurement": "growth", "setting": "[8]", "result": 61.4, "unit": "%"},
      {"measurement": "growth", "setting": "[9]", "result": "-9.68% (active)"}
    ]},
    {"smiles": "COc1cc(/C=C2\\C(=N)N=C(SCc3nc4ccccc4[nH]3)NC2=O)ccc1O", "values": [
      {"measurement": "growth", "setting": "[1]", "result": 99.8, "unit": "%"},
      {"measurement": "growth", "setting": "[2]", "result": 107, "unit": "%"},
      {"measurement": "growth", "setting": "[3]", "result": 99.7, "unit": "%"},
      {"measurement": "growth", "setting": "[4]", "result": 95.6, "unit": "%"},
      {"measurement": "growth", "setting": "[5]", "result": 93.7, "unit": "%"},
      {"measurement": "growth", "setting": "[6]", "result": 99.8, "unit": "%"},
      {"measurement": "growth", "setting": "[7]", "result": 105, "unit": "%"},
      {"measurement": "growth", "setting": "[8]", "result": 106, "unit": "%"},
      {"measurement": "growth", "setting": "[9]", "result": 106, "unit": "%"}
    ]},
    {"smiles": "O=C(c1ccc(OCCN2CCOCC2)cc1)C1[C@H](c2ccc(Cl)cc2)[C@@H](c2ccccc2)NC12C(=O)Nc1ccc(Br)cc12", "note": "(stereo partly drawn)", "values": [
      {"measurement": "growth", "setting": "[1]", "result": 26.3, "unit": "%"},
      {"measurement": "growth", "setting": "[2]", "result": 54.1, "unit": "%"},
      {"measurement": "growth", "setting": "[3]", "result": 39.1, "unit": "%"},
      {"measurement": "growth", "setting": "[4]", "result": 37.3, "unit": "%"},
      {"measurement": "growth", "setting": "[5]", "result": "1.4% (active)"},
      {"measurement": "growth", "setting": "[6]", "result": "4.57% (active)"},
      {"measurement": "growth", "setting": "[7]", "result": "-41.2% (active)"},
      {"measurement": "growth", "setting": "[8]", "result": 11.7, "unit": "%"},
      {"measurement": "growth", "setting": "[9]", "result": "-8.11% (active)"}
    ]},
    {"smiles": "COc1ccc(C(=O)/C=C/c2ccc(OCc3ccccc3)c(OC)c2)cc1OC", "values": [
      {"measurement": "growth", "setting": "[1]", "result": 30.4, "unit": "%"},
      {"measurement": "growth", "setting": "[2]", "result": 12.6, "unit": "%"},
      {"measurement": "growth", "setting": "[3]", "result": 30.9, "unit": "%"},
      {"measurement": "growth", "setting": "[4]", "result": 10.4, "unit": "%"},
      {"measurement": "growth", "setting": "[5]", "result": 10.5, "unit": "%"},
      {"measurement": "growth", "setting": "[6]", "result": 12.3, "unit": "%"},
      {"measurement": "growth", "setting": "[7]", "result": 15.2, "unit": "%"},
      {"measurement": "growth", "setting": "[8]", "result": 16, "unit": "%"},
      {"measurement": "growth", "setting": "[9]", "result": "23.8% and 11.1%"}
    ]}
  ]
}
